Results published in PMC4336329 (PLoS ONE, 2015).
Screen size: about 310,000 compounds; about 14,000 (4.5%) showed an effect of 50% or more. Effects have a minus sign here. What follows is part of a selection rich in strong results, with near analogues and random picks from the rest.

Each compound was assayed against human ether-à-go-go-related gene (hERG) potassium channel (human, UniProt Q12809) (assay: primary screen, population patch clamp on CHO cells stably expressing hERG; higher = less effect of the substance).
Sequence of human ether-à-go-go-related gene (hERG) potassium channel (Q12809 whole entry, looked up): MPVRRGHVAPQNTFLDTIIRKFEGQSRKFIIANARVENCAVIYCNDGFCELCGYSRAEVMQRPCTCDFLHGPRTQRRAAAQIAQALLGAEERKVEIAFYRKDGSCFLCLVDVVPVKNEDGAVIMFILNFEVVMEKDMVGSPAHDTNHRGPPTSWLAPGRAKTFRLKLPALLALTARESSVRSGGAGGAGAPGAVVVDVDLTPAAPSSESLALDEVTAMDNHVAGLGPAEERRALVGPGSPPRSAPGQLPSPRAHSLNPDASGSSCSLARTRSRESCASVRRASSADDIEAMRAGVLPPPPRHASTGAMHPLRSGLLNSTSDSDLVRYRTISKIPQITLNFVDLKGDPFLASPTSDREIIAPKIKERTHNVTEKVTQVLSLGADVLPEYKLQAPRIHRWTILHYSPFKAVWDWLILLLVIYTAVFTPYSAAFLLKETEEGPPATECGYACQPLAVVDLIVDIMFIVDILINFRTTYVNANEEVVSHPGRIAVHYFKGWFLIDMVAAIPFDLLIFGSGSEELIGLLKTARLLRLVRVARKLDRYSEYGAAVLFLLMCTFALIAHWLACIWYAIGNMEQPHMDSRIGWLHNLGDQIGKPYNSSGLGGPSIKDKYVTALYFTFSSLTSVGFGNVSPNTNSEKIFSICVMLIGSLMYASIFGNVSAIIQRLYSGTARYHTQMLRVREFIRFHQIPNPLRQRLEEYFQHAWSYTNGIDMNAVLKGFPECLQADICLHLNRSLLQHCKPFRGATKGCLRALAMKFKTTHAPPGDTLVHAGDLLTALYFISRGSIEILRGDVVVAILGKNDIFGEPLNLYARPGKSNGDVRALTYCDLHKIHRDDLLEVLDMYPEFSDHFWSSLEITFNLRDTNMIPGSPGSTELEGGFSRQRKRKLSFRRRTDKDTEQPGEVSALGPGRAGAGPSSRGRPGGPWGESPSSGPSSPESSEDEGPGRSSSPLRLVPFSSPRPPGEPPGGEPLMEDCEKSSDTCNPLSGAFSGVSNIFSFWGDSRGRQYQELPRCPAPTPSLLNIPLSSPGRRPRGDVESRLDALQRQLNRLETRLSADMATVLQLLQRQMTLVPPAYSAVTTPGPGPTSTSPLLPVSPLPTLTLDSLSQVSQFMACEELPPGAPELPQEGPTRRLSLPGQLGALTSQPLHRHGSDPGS
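Note: peak tail current of the secondary pulse compared with the same well before compound.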

SMILES	hERG current change (%, negative = inhibition) at 10uM [%]
C/C(=C\c1ccccc1)CN1CCN(c2ccccc2)CC1	-3.31
Cc1cccc2cc(COC(=O)C(C)C)c(=O)[nH]c12	-69.3
COC(=O)[C@H](CCSC)NC(=O)NC1CCN(Cc2ccccc2)CC1	-12.9
COc1cccc(NC(=O)c2cnc[nH]2)c1	25.1
[Br-].c1ccc(-c2c[n+]3c(n2-c2ccccc2)SCC3)cc1	-28.4
O=C(N/C(=C\c1ccccc1)C(=O)N1CCCCC1)c1ccc(Br)o1	15.8
COc1ccc(CCN(C)c2ccc(C(N)=O)cc2[N+](=O)[O-])cc1OC	-6.3
CNCc1ccccc1OCc1ccc(F)cc1.Cl	-7.08
O=C(Nc1nc(-c2ccc3c(c2)OCO3)cs1)C1COc2ccccc2O1 (stereo not drawn)	13.1
COc1ccc(CCN(C)C(=O)c2cc(=O)c3ccccc3o2)cc1OC	7.6
CCCCNC(=O)c1cc([N+](=O)[O-])[nH]n1	19.1
COc1cc(CC(NC(C)=O)C(=O)NC2CCN(S(=O)(=O)c3ccc(NC(C)=O)cc3)CC2)cc(OC)c1 (stereo not drawn)	21.7
Cc1ccc(S(=O)(=O)N2CCCC2CNC(=O)c2ccccc2)cc1 (stereo not drawn)	-9.34
CC1CCN(C(=O)CN(c2ccc3c(c2)OCCO3)S(=O)(=O)c2ccccc2)CC1	-26.6
CN(C)S(=O)(=O)c1cccc(NC(=O)c2ccc(OC(F)(F)F)cc2)c1	-27.8
CSCCC(NS(=O)(=O)c1ccc(C)cc1)C(=O)N1CCCC1 (stereo not drawn)	2
C/C(CC(=O)Nc1ccc(N(C)C)cc1)=N\NC(=O)c1ccccn1	7.77
CC(=O)OC1CC2(C)C(=O)CCC2C2CCc3cc(O)ccc3C12 (stereo not drawn)	1.59
CCc1c(O)nc(SCC(N)=O)n(-c2ccccc2F)c1=O	7.56
c1ccc(CN2CCN(c3ncnc4c3[nH]c3ccccc34)CC2)cc1	-62.5

SMILES	hERG current change (%, negative = inhibition) at 10uM [%]
COc1cccc(NC(C)(C)c2nnnn2-c2c(C)cccc2C)c1	-63.4
COc1ccc(N(CC(=O)NC2CCCC2)S(=O)(=O)c2c(C)[nH]c(=O)[nH]c2=O)cc1	10.2
Cl.c1ccc(CCn2nnnc2CN2CCN(C3CCCC3)CC2)cc1	-3.4
Cc1cccc(NC(=O)CSCC(=O)N2CCN(C(=O)c3ccco3)CC2)c1	-30.5
Cc1nn(-c2ccc(F)cc2)c(Cl)c1/C=C/C(=O)OCC(=O)Nc1ccc(F)cc1F	15.5
O=C(c1cccc(S(=O)(=O)NCc2ccccc2)c1)N1CCN(c2ccc(F)cc2)CC1	-58.1
COc1ccc(NC(=O)NCCN2CCc3ccccc3C2)cc1	-34.6
COc1ccc(C2C3CCCCC3(O)CCN2C(=O)c2cccs2)cc1 (stereo not drawn)	5.52
CNC(=O)c1cc(-c2ccc(Cl)cc2)n(-c2ccccc2)n1	4.41
COc1ccccc1C(=O)Nc1c2c(nn1-c1ccc(Cl)cc1)CS(=O)(=O)C2	9.63
O=C(CN1C(=O)NC(c2ccccc2)(c2ccccc2)C1=O)N1CCN(c2ccc(F)cc2)CC1	-68.4
CCN(CC)c1ccc(N=Cc2ccc(N(CC)CC)cc2O)cc1	0.156
O=C(NNc1ccc(Cl)cc1)C1CCC1	16.6
C/C(=N\N=c1/sc2ccccc2n1C)c1ccc(N2CCOCC2)cc1	18.9
Cc1ccccc1Nc1nc(N)nc(COC(=O)CCS(=O)(=O)c2ccccc2)n1	-14.4
CC(C)CC(=O)N1CCN(c2ccc([N+](=O)[O-])cc2Cl)CC1	-59.9
CC(C)Oc1ccc(/C(O)=C2/C(=O)C(=O)N(CCN3CCOCC3)C2c2ccccc2)cc1 (stereo not drawn)	13.6
Cc1cccc2c(=O)cc(C(F)(F)F)[nH]c12	13.8
O=C(CS(=O)(=O)c1ccccc1)Nc1nc(-c2ccc(F)cc2)cs1	16.6
O=C(Nc1cccnc1)C1(c2ccccc2)CCCC1	4.11

SMILES	hERG current change (%, negative = inhibition) at 10uM [%]
COC(=O)c1ccc(CNC(=O)c2ccc3c(c2)S(=O)(=O)N=C2CCCCCN23)cc1	-10.5
CN(C)S(=O)(=O)c1cccc(NC(=O)c2cncc(Br)c2)c1	-3.39
CC1CCN(c2nc(-c3ccncc3)nc3ccccc23)CC1	-27
CC(C)N1CCN(Cc2nc3c(s2)CCCC3)CC1CCO (stereo not drawn)	18.9
CC(=O)Nc1c(C(=O)c2ccccc2)oc2ccccc12	-10.3
Cc1cccc(OCC(O)CN2C(C)(C)CC(O)CC2(C)C)c1 (stereo not drawn)	-33.2
O=C1CC(NS(=O)(=O)c2ccc([N+](=O)[O-])cc2)CN1c1ccc(Cl)cc1 (stereo not drawn)	-66.6
CCCn1ncc(CN2CCC(CO)(Cc3ccc(OC)cc3)CC2)c1C	-41.9
COc1ccc(OCC(O)CN2CCN(CC(O)COc3ccc(OC)cc3)CC2)cc1 (stereo not drawn)	-47.5
O=C(CSc1nc(=O)n2ccccc2n1)N1N=C(c2cccs2)CC1c1ccc(F)cc1 (stereo not drawn)	-52.2
NC(=O)c1nnn(-c2nonc2N)c1-c1ccc([N+](=O)[O-])cc1	24.7
C/C(=N/OC(=O)c1c(-c2ccccc2Cl)noc1C)c1cnccn1	-7.04
CCOC(=O)C1(Cc2ccccc2)CCCN(Cc2ccc(OCCO)cc2)C1 (stereo not drawn)	-1.04
O=c1[nH]cnc2c1cnn2Cc1ccccc1Cl	11.7
CC(CN1CCOCC1)OC(=O)C(C)(c1ccccc1)c1ccccc1 (stereo not drawn)	-8.05
Clc1ccc(OCC#CCN2CCCCCC2)cc1.O=C(O)C(=O)O	-34.7
CCN1CCN(CC(O)COc2ccc(C(C)=O)cc2)CC1.Cl (stereo not drawn)	2.15
CN(CC(=O)Nc1ccc(Cl)cc1)S(=O)(=O)c1ccc2c(c1)n(C)c(=O)c(=O)n2C	16.3
CCCc1cc(=O)n2nc(N3CCC(C(=O)NCc4ccco4)CC3)sc2n1	-44.4
O=[N+]([O-])c1ccc(Sc2cc[n+]([O-])c3ccccc23)c([N+](=O)[O-])c1	-65.3
